An excerpt weighted towards active compounds, which were near 2.9% of everything screened.
Hsp70 act: Hsp70 transcriptional activation, primary screen; HeLa Hsp70 promoter luciferase reporter, luminescence; scaled: vehicle 0, proteasome-inhibitor control 100%; activation, % at 10 µM; 0.04% of 200,000 active;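 active means activation above the mean across all tested compounds plus 3 SD, cutoff set per campaign, cut at about 5.5% in these data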;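 further: 100% = MG132 at 30 µM as the positive control and 0% = DMSO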
HSF1 inhib: HSF1 inhibition. NIH3T3-HGL HSE-luciferase, MG132-induced, luminescence 8 h; active compounds read low. 0.77% of 300,000 active. activity change, negative = inhibition, % at 7.5 µM (by protocol);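 active means more than half of replicate wells show activity change below -50%, luminescence cut by over half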;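 further: luciferase reports HSF-1 transcriptional activity via heat shock element; 0% = median of DMSO wells and -100% = zero luminescence signal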
HSF1 activator: increases HSF-1 driven luciferase reporter signal; activation, % at 9 µM; 1.7% of 300,000 active; NIH3T3-HGL HSF-1 luciferase reporter, MG132, 8 h; 100% = twice DMSO control signal;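 active means mean replicate activation of at least 50% with a set share of replicates each reaching 50%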;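 further: 0% = median of the neutral control wells and 100% = twice that signal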
S1P4 antag: human S1P4 receptor antagonism. O95977. S1P4-expressing cells, antagonist mode, reporter read-out. inhibition, % at 4.98 µM. 0.26% of 220,000 active; in the data active means inhibition above about 29%;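 further: 0% = wells stimulated with agonist and 100% = vehicle wells without agonist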
S1P4 ag: human S1P4 receptor agonism. O95977. S1P4-expressing cell line, agonist reporter assay. activation, % at 4.98 µM. 0.35% of 220,000 active; in the data active means activation above about 11%;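 further: 0% = DMSO vehicle and 100% = reference agonist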
S1P3 antagonist: S1P3 (human) receptor antagonism; CHO S1P3 NFAT-BLA reporter, FRET fluorescence, antagonist mode; 0.27% of 170,000 active; Q99500; inhibition, % at 4.98 µM;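 active means inhibition above the plate cutoff, the mean inhibition of test wells on that plate plus 3 SD, cut at about 28% in these data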;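 further: cells challenged with S1P at its EC80 of 0.8 µM; blue over green emission ratio from cleaved BLA substrate after 4 h stimulation; 0% = S1P-stimulated wells and 100% = unstimulated DMSO-only wells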
Target sequence (Q99500 whole entry, looked up): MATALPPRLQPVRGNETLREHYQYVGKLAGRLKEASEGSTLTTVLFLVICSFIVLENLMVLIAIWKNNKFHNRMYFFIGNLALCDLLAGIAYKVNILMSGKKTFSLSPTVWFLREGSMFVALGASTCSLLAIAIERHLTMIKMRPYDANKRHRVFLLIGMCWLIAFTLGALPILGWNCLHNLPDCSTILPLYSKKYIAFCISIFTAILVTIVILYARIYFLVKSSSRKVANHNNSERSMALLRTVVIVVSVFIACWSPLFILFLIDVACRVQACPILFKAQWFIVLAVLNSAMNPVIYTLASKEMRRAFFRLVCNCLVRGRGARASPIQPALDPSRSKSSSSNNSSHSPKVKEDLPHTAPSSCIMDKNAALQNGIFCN
Numbers without * were called inactive; . = no result shown.

SMILES | Hsp70 act | HSF1 inhib | HSF1 activator | S1P4 antag | S1P4 ag | S1P3 antagonist
CCN(CC)C(=O)Cn1c(=O)n(-c2ccc(CC(=O)NCc3ccccc3)cc2)c(=O)c2sccc21 | 0 | 5 | -8 | 1 | 1 | -15
Clc1ncnc2scc(C3COc4ccccc4O3)c12 (stereo unspecified) | 0 | 21 | 58* | 8 | 2 | .
CCOC(=O)c1c(C)n(C)c2ccc(O)c(CN3CCN(C)CC3)c12 | 0 | 29 | 56* | -4 | 1 | -14
O=C1OC(/C=C/c2ccccc2)=NC/1=C/C=C/c1ccccc1 | 0 | 82 | 112* | -14 | 0 | 0
O=C(NCc1ccco1)c1cc(-c2ccc3c(c2)OCO3)on1 | 0 | 23 | 71* | -2 | 2 | 18
CC(=O)c1cc(C#N)c(NCc2ccccc2)nc1C | 0 | 2 | 26 | -16 | -1 | -8
CCCCNC(=O)c1c(CSc2ccc(Cl)cc2)noc1C(=O)NCc1ccccc1 | . | 6 | -2 | . | . | .
COc1ccc(-c2nnc(-c3ccc(F)cc3)o2)cc1 | . | 26 | 46 | . | . | .
O=C(COc1ccc(S(=O)(=O)N2CCCC2)cc1)N1CCN(c2ccccc2F)CC1 | . | 3 | 8 | . | . | .
CCCn1c(O)c(C=Nc2ccccc2)sc1=S | 0 | 26 | 15 | 17 | -1 | 5
COC(=O)C(c1ccccc1)C1(O)CC(C)N(C)CC1C (stereo unspecified) | . | -76* | -82 | . | . | .
CC1(C)CC(=O)C(N=Nc2ccc(F)cc2)=C(O)C1 | . | 3 | 17 | -2 | 1 | -9
O=C(c1ccncc1)N1CCN(c2ccc(F)cc2)CC1 | 0 | -66* | -73 | 1 | -1 | .
Nn1c(-c2cccc(Br)c2)n[nH]c1=S | 0 | -54* | -64 | -13 | 0 | -9
Cc1cc(/C=N/n2cnnc2)c(C)n1-c1ccc(OCc2ccc(Cl)cc2)cc1 | 0 | -44 | -49 | -10 | -2 | .
CCOC(=O)C(=Cc1cc(=O)c(OC)co1)C(=O)OCC | 0 | 80 | 94* | -6 | 0 | 11
O=C(CSc1ccccn1)N1CCc2ccccc21 | 0 | 12 | 24 | -11 | 0 | -3
COc1ccc(N2C(=O)CC(N3CCC(c4nc5ccccc5[nH]4)CC3)C2=O)cc1 (stereo unspecified) | 0 | -8 | 19 | -12 | 1 | .
O=C1C2C3C=CC(C4CC34)C2C(=O)N1CCCCN1CCN(c2ccc(F)cc2)CC1 (stereo unspecified) | . | -4 | 7 | . | . | .
Cc1csc2c(N3CCN(C(=O)c4ccc(C(C)(C)C)cc4)CC3)ncnc12 | . | 0 | 2 | -6 | 3 | -7
Cc1cc(=O)n2c3ccccc3n(C)c2n1 | . | 2 | 3 | . | . | .
O=C(O)CNC(=O)c1ccc(NC(=O)/C(=C/c2cccc([N+](=O)[O-])c2)NC(=O)c2ccco2)cc1 | . | -7 | -24 | . | . | .
CCNC(=O)/C(C#N)=C/c1c(N(Cc2ccccc2)Cc2ccccc2)nc2ccccn2c1=O | -1 | 22 | 66* | 3 | 1 | 0
Cc1ccc(S(=O)(=O)NCC2(c3ccccc3)CCOCC2)cc1 | 0 | 3 | -1 | -13 | 0 | -3
S=C(NCc1cccs1)Nc1cccc2ccccc12 | 0 | 32 | 56* | -3 | 1 | 4
SMILES | Hsp70 act | HSF1 inhib | HSF1 activator | S1P4 antag | S1P4 ag | S1P3 antagonist
Cc1nnnn1/C(=C\c1ccccc1)C(=O)OCC(=O)NC1CCCCC1 | . | 70 | 78* | . | . | .
O=C(Nc1cccc(F)c1)c1ccc2c(c1)OCCO2 | . | 23 | 57* | . | . | .
CCc1ccc(NC(=O)C2CCC(CNC(=O)[C@@H]3Cc4ccccc4CN3)CC2)cc1 (stereo partly specified) | . | -66* | -72 | . | . | .
CCn1c(COc2ccc(C)cc2)nc2ccccc21 | 0 | 47 | 81* | -8 | 1 | 0
CCCNC(=O)COc1ccc(-c2nn(C)c(=O)c3ccccc23)cc1 | . | -6 | 5 | . | . | .
Cc1ccn2c(C(=O)N/N=C\c3ccccc3[N+](=O)[O-])c(C)nc2c1 | 0 | 38 | 78* | -29 | 0 | .
Cc1cc(C)c2sc(NC(=O)C3=COCCO3)nc2c1 | . | 30 | 54* | . | . | .
